{"source": "PubChem BioAssay AID1694", "about": "(National Center for Advancing Translational Sciences (NCATS), 2009)", "note": "Inconclusive results are not listed. Activity calls are given as the source filed them. Calls come from the whole dose curve; as a rule, active = well fitted curve in the direction sought with a large enough effect; inconclusive = small, poorly fitted or top-dose-only effect, or another doubt; inactive = no such curve, though single readings can be large or run the other way.", "data": [{"test": "Confirmation Concentration-Response Assay for Inhibitors of Tau Fibril Formation, Total Fluorescence Counterscreen for Fluorescence Polarization", "settings": "Alexa594-tau K18 total fluorescence counterscreen, interference, tau K18 with P301L mutation; series mostly up to 100 µM; fluorescence change, negative = quenching: at the top concentration", "excerpt": "NIH Molecular Libraries Probe Production Network [MLPCN] NIH Chemical Genomics Center [NCGC] MLPCN Grant: X01 MH083262-01 Assay Provider: Carlo Ballatore, University of Pennsylvania NCGC Assay Overview: The microtubule-associated protein tau is an abundant protein in the axons of neurons that stabilizes microtubules. With its ability to modulate microtubule dynamics, tau contributes directly or indirectly, to key structural and regulatory cellular functions. Particularly important is the influence tau exerts on axonal transport, which allows signaling molecules, trophic factors and other essential cellular constituents to travel along the axons. Under pathological conditions, tau becomes sequestered into insoluble aggregates called neurofibrillary tangles. This phenomenon is believed to have pathological consequences by promoting axonal transport deficits that ultimately lead to synaptic dysfunction and neuronal loss. To identify inhibitors of tau aggregation, a heparin-induced tau fibril formation assay was used that employed a recombinantly expressed fragment of tau, K18 (Q242-E372), bearing a P301L mutation (Gustke et al. 1994; Hong et al. 1998). […] Total fluorescence (555 nm excitation and 632 nm emission) was measured to identify fluorescent or absorbent compounds at this wavelength. Such compounds may be artifacts that interfere with the Alexa 594 Tau fluorescence polarization assay. Gustke, N., B. Trinczek, et al. (1994). \"Domains of tau protein and interactions with microtubules.\" Biochemistry 33(32): 9511-22. Hong, M., V. Zhukareva, et al. (1998). \"Mutation-specific functional impairments in distinct tau isoforms of hereditary FTDP-17.\" Science 282(5395): 1914-7. Li, W. and V. M. Lee (2006). \"Characterization of two VQIXXK motifs for tau fibrillization in vitro.\" Biochemistry 45(51): 15692-701. von Bergen, M., S. Barghorn, et al. (2001). \"Mutations of tau protein in frontotemporal dementia promote aggregation of paired helical filaments by enhancing local beta-structure.\" J Biol Chem 276(51): 48165-74.\nFor screening, 2 uL/well human K18 P301L (15 uM unlabeled and 0.24 uM Alexa 594-labeled tau final concentrations) in reagent buffer (100 mM sodium acetate pH 7) was dispensed into black solid 1536-well plates (Grenier) using a solenoid-based dispenser. Following transfer of 23 nL compound or DMSO vehicle by a pin tool, 2 uL/well heparin (20 uM final concentration) in reagent buffer was added and the plate centrifuged 15 s at 1000 RPM. Plates were incubated 6 hr at 37 C and then 1 uL/well ThT (30 uM final concentration) was added. After a 1 hr ambient incubation, the plates were read by an Envision (Perkin Elmer) to monitor Alexa 594 FP (555 nm excitation and 632 nm emission). Keywords: NIH Roadmap, MLPCN, MLI, MLSMR, NCGC, qHTS, tau, tauopathies, Alzheimer's disease, fibril, neurodegeneration, aggregation", "values": [{"smiles": "O=C(Nc1nnc(S(=O)(=O)Nc2ccccc2)s1)C1CCCCC1", "fluorescence change, negative = quenching": "-18.2% (inactive)"}, {"smiles": "COc1ccc(NC(=O)C2CCN(S(=O)(=O)c3c(C)noc3/C=C/c3cccs3)CC2)cc1Cl", "fluorescence change, negative = quenching": "-12.3% (inactive)"}, {"smiles": "O=C(CSc1nc2scc(-c3ccco3)c2c(=O)n1-c1ccccc1)N1CCOCC1", "fluorescence change, negative = quenching": "-2.9% [at 57.1 µM] (inactive)"}, {"smiles": "Nc1nc2cc(S(=O)(=O)NC3=NCCCCC3)ccc2s1", "fluorescence change, negative = quenching": "17.4% (inactive)"}, {"smiles": "COc1cc(/C=N/N=C2/NC(=O)C(CC(=O)O)S2)ccc1OCc1ccc(Cl)cc1", "note": "(stereo not given)", "fluorescence change, negative = quenching": "22.5% (inactive)"}, {"smiles": "Cc1ccc(C(=O)Nc2nc(=O)n(C(=O)CC(C)C)s2)cc1", "fluorescence change, negative = quenching": "2.86% (inactive)"}, {"smiles": "Cc1cccc(NC(=O)c2c(NC(=O)c3ccccc3)sc3c2CCCC3)c1", "fluorescence change, negative = quenching": "-10.3% [at 57.1 µM] (inactive)"}, {"smiles": "NC(=O)c1nn(-c2ccccc2)c(=O)c2c(N)scc12", "fluorescence change, negative = quenching": "1.1% [at 57.1 µM] (inactive)"}, {"smiles": "O=C(Nc1nc2ccc(S(=O)(=O)N3CCCC3)cc2s1)c1ccc(F)cc1", "fluorescence change, negative = quenching": "-1.76% (inactive)"}, {"smiles": "CC(C)c1ccc(NS(=O)(=O)c2ccc3[nH]cc(C(=O)NCCc4ccccc4)c(=O)c3c2)cc1", "fluorescence change, negative = quenching": "-9.83% (inactive)"}, {"smiles": "Cc1ccc(NC(=O)c2c(NC(=O)Cc3ccccc3)sc3c2CCCC3)cc1", "fluorescence change, negative = quenching": "-4.68% [at 57.1 µM] (inactive)"}, {"smiles": "CCOC(=O)c1nn(-c2ccccc2)c(=O)c2c(NC(C)=O)scc12", "fluorescence change, negative = quenching": "12.6% [at 57.1 µM] (inactive)"}, {"smiles": "COc1c(Cl)cccc1NC(=O)c1c(NC(=O)Cc2ccccc2)sc2c1CCCC2", "fluorescence change, negative = quenching": "-3.36% [at 57.1 µM] (inactive)"}, {"smiles": "NCCc1ccc(O)c(O)c1", "fluorescence change, negative = quenching": "-17.2% (inactive)"}, {"smiles": "CN(c1ccccc1)S(=O)(=O)c1nnc(NC(=O)COc2ccccc2)s1", "fluorescence change, negative = quenching": "-11.1% (inactive)"}, {"smiles": "O=C(Nc1cccc(-c2nc3ccccc3o2)c1)c1cc([N+](=O)[O-])ccc1N1CCOCC1", "fluorescence change, negative = quenching": "-5.59% (inactive)"}, {"smiles": "CCOC(=O)c1ccc(S(=O)(=O)Nc2nc3cc(S(=O)(=O)NC4=NCCCCC4)ccc3s2)cc1", "fluorescence change, negative = quenching": "2.36% (inactive)"}, {"smiles": "Cc1cc2c(NC(=O)Nc3ccccc3)cccc2nn1", "fluorescence change, negative = quenching": "-20.3% (inactive)"}, {"smiles": "COc1ccc2oc(-c3ccc(NC(=O)c4ccc(N5CCOCC5)c([N+](=O)[O-])c4)cc3)nc2c1", "fluorescence change, negative = quenching": "-3.8% (inactive)"}, {"smiles": "COc1cccc(/C=C2/SC(=S)N(CC(=O)Nc3nccs3)C2=O)c1", "fluorescence change, negative = quenching": "-19.7% [at 57.1 µM] (inactive)"}, {"smiles": "COc1ccc(OC)c(NC(=O)c2c(NCc3cccs3)sc3c2CCCC3)c1", "fluorescence change, negative = quenching": "-28.3% [at 57.1 µM] (inactive)"}, {"smiles": "CN(C)c1ccc(N2C(=O)CSC2=S)cc1", "fluorescence change, negative = quenching": "-26.9% (inactive)"}, {"smiles": "O=S(=O)(c1ccc(N=C2NN=C(c3cc(F)ccc3F)CS2)cc1)N1CCOCC1", "fluorescence change, negative = quenching": "-19.6% (inactive)"}, {"smiles": "O=C(Cc1ccccc1)Nc1sc2c(c1C(=O)Nc1ccc(Cl)cc1)CCCC2", "Potency": "inactive"}, {"smiles": "CCOC(=O)c1nn(-c2ccccc2)c(=O)c2c(NC(=O)c3ccccc3)scc12", "fluorescence change, negative = quenching": "0.942% [at 57.1 µM] (inactive)"}]}]}
